Screening results (PubChem)
In the library only some 4.7% were active in any assay of this set; here they are far more common.
D1 potentiator: potentiators of human D1 dopamine receptor; hit rate 0.036% among 360,000; potentiation, % at 10 µM; HEK293 TREx D1 cells, calcium flux, dopamine EC20 potentiation; in the data active = potentiation above about 30%; note: 0% is about no effect
TRHR agonist: activates the human TRH receptor; hit rate 0.18% among 360,000; TRHR cells, calcium flux fluo-8, FDSS agonist mode; P34981; AID 493084; activation, % at 2 µM; note: 0% is about no effect
Target sequence (P34981 whole entry, looked up): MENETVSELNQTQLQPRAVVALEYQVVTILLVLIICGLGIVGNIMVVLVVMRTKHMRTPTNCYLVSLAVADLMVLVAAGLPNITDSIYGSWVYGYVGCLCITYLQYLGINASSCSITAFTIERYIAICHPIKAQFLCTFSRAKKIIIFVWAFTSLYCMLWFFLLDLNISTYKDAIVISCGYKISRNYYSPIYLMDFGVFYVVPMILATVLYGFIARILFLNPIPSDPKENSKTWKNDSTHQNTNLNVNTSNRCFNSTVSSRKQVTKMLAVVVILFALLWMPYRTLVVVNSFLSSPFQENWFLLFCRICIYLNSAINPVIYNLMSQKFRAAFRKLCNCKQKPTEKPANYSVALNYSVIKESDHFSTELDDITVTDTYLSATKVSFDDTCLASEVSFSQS
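TRHR-expressing cells loaded with fluo-8 calcium dye; 23 nL library compound pin-transferred, kinetic FDSS fluorescence (Ex 480/Em 530) recorded about 180 s for agonist-induced calcium release, before a 10 nM TRH EC20 addition for potentiator mode.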
D1 ag: human D1 receptor agonism. HEK293 T-REx D1 cells, calcium flux, agonist mode. activation, % at 2 µM. hit rate 1% among 360,000. AID 504660; note: 0% is about no effect
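Tetracycline-induced HEK293 TREx D1 cells, force-coupled to calcium signalling, were dye-loaded with a no-wash calcium kit. Compound was pin-added after a 10 s baseline. Fluorescence was read kinetically at 1 cycle/s for 180 s, with calcium rises flagged as agonism.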
D1 antag: antagonists of human D1 dopamine receptor. P21728. HEK293 TREx D1 cells, calcium flux, dopamine EC80; stronger effect = lower value. activity change, negative = inhibition, % at 10 µM. AID 504652. hit rate 3.2% among 360,000; in the data active = activity change below about -30%; note: % is set by controls: 0 for no effect and ±100 for the full control effect
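Kinetic fluorescence of a calcium dye serves as the read-out. D1-expressing Hek293 Trex cells, induced overnight at 30 C, are exposed to compound for 180 s before an EC80 dopamine addition, then read 180 s further.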
TRHR PAM: allosteric enhancers of human TRH receptor; P34981; TRHR cells, fluo-8 calcium fluorescence, EC20 TRH enhancement; enhancement, % at 2 µM; hit rate 0.66% among 360,000; AID 493056; in the data active = enhancement above about 30%; note: 0% is about no effect
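TRHR-expressing cells loaded with fluo-8 calcium dye were read kinetically (ex 480/em 530) during compound addition, then stimulated with an EC20 of TRH (10 nM final). Enhancement of the Gq-mediated intracellular calcium response was scored.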
* = called active by the depositor; · = no result shown; ! = a repeat was not active. Cut-off read from the data, not from the text of the source, unless noted: active = activation above about 30%; inactive = the rest.

SMILES | D1 potentiator | TRHR agonist | D1 ag | D1 antag | TRHR PAM
COc1ccc(Cl)cc1N/C(N)=N/c1nc(C)cc(C)n1 | -6 | 3 | 12 | -70* | -2
CCN(CC)c1ccc(NS(=O)(=O)c2ccc(-c3coc(C)n3)cc2)c(C)c1 | -6 | -1 | 0 | -34* | -5
Cc1cc(C)c(OCC(=O)Nc2ccc3c(c2)OCO3)cc1C | 18 | -1 | 124* | 4 | -2
Cc1ccc2nc(COc3ccccc3NC(=O)c3ccc(F)cc3)cc(=O)n2c1 | 0 | 0 | -1 | -2 | 3
CN(NC(=O)Nc1ccc(Cl)cc1)c1c(Cl)c(Cl)nn1C | -3 | -1 | 10 | -40* | 0
COc1ccc(CN2CCN(CC(O)Cn3c4ccccc4c4ccccc43)CC2)cc1 (centres undefined) | -6 | 1 | 23 | -94* | 5
CC1CCc2sc(C(=O)Nc3ccc(N4CCOCC4)cc3)cc2C1 (centres undefined) | 2 | 1 | 4 | -7 | 17
COc1ccccc1OCCNC(=O)C1CCCCC1 | -3 | 1 | 34* | 4 | -6
Cc1ccc(/C=C2\Sc3ccccc3C2=O)s1 | -1 | 1 | 4 | -13 | -5
COC(=O)c1ccc2c(=O)n(Cc3ccc(C(=O)NCCCN4CCC(C)CC4)cc3)c(=S)[nH]c2c1 | -11 | 0 | 0 | -42* | 3
CCCCNC(=O)CCc1c(C)nc2cc(-c3ccccc3)nn2c1C | -4 | 0 | 1 | -24 | -1
CCCCn1c(NCc2cc(Cl)ccc2O)nc2ccccc21 | 1 | 1 | 7 | 11 | 16
CN(C)CCCN1c2ccccc2Sc2ccccc21 | -4 | 2 | 42* | -81* | 12
COC(=O)CN1C(=O)S/C(=C/c2ccc(N3CCCCC3)o2)C1=O | 6 | 56* | 57* | 7 | 20
O=C(Nc1ccc(Oc2cccnc2)cc1)C1CCN(Cc2ccccc2)CC1 | -6 | 2 | 25 | -2 | 2
CC(=O)Nc1ccc(NC(=O)c2cc3c(=O)n(Cc4cccnc4)ccc3nc2C)cc1 | -3 | 1 | 1 | 0 | 12
CCn1nc(C)c(Br)c1-c1nc(CS(=O)(=O)c2ccsc2)no1 | 4 | 0 | 0 | -2 | 37*
CCN(CC)CCNC(=O)Cc1nn(CC)c(=O)c2ccccc12 | -6 | 0 | 4 | 19 | -1
CCN(CC)c1ccc(NC(=O)CN(C)Cc2cccs2)cc1 | -1 | -1 | -1 | -7 | -9
O=C(CN1CCN(c2ccc([N+](=O)[O-])cc2)CC1)Nc1nccs1 | 7 | 0 | 8 | -32* | -1
CCOc1cc(/C=N/Nc2nncc(-c3ccccc3)n2)ccc1O | 7 | 0 | -1 | -19 | 3
Nc1c(C(=O)Nc2ccc3c(c2)OCCO3)nnn1Cc1ccccc1Cl | 0 | 2 | 18 | 6 | 7
CCc1noc(C)c1C(=O)N1CCN(S(=O)(=O)c2ccc(Br)cc2)CC1 | -7 | -1 | -3 | -72* | 0
O=C(CCCN1CC=C(n2c(=O)[nH]c3ccccc32)CC1)c1ccc(F)cc1 | -3 | -1 | 7 | -71* | 5
CCc1nn(CC(=O)NCCCN2CCN(C)CC2)c(=O)c2cc3occc3n12 | 0 | 1 | 2 | -37*! | 4
SMILES | D1 potentiator | TRHR agonist | D1 ag | D1 antag | TRHR PAM
COc1cc2oc(=O)ccc2cc1[C@H](O)[C@@H](O)C(C)(C)O | -1 | 0 | -1 | 14 | 39*
COc1ccccc1N1CCN(C(=O)c2cc3c(=O)n(C)c4ccccc4c3s2)CC1 | -1 | -1 | 2 | -53* | 28
O=S(=O)(NCC(c1ccco1)N1CCN(c2ccccc2)CC1)c1ccc(F)cc1 (centres undefined) | -14 | -1 | 3 | -30* | 2
OC(CNCCc1ccc(C(F)(F)F)cc1)COC(c1ccccc1)c1ccccc1 (centres undefined) | 52* | 0 | 101* | 12 | -4
CN(Cc1ccccc1)c1nc(-c2ccc(F)cc2)cc(C(F)(F)F)n1 | 2 | 3 | 7 | 10 | -1
CCc1noc(C)c1C(=O)N1CCN(S(=O)(=O)c2ccc(C)cc2)CC1 | -1 | 0 | 1 | -15 | -3
O=C(COc1ccccc1)Nc1ccc2nc(SCCOc3ccccc3)sc2c1 | 3 | 2 | 7 | -31* | -1
CC(=O)CCC(=O)NC1CCCc2c1cnn2-c1ccc(C(C)(C)C)cc1 (centres undefined) | -3 | 0 | 12 | -37* | 2
Nc1nc(Nc2cc(F)cc(F)c2)nc(NC2CCCC2)n1 | 1 | 1 | 3 | 25 | 1
CC1(c2ccccc2)NC(=O)N(CC(=O)Nc2ccccc2N2CCCC2)C1=O (centres undefined) | -5 | 3 | 38* | 3 | 8
CCOc1ccc(-c2cc(C(=O)Nc3ccc(NC(C)=O)cc3)no2)cc1 | 2 | 0 | 2 | 5 | -1
O=C(NCc1ccc(Cl)cc1)c1ccc(CNS(=O)(=O)c2ccc(F)cc2)cc1 | -5 | 0 | 9 | -2 | 3
O=C(NCc1cccs1)c1ccc(N2CCCC2=O)cc1 | 0 | 1 | 2 | 5 | -1
Cc1ccn2c(=O)cc(COc3ccc(NC(=O)COc4ccc(Cl)cc4)cc3)nc2c1 | 3 | 0 | 0 | 6 | 3
O=C1CC(c2nc(-c3ccccc3)no2)CN1c1ccc2c(c1)OCCO2 (centres undefined) | -6 | 0 | 10 | -9 | -5
O=C(NCCCN1CCN(c2ccccc2F)CC1)Nc1ccccc1[N+](=O)[O-] | -14 | 0 | 8 | -54* | 2
COc1ccc(C(=O)c2oc3ccccc3c2NC(=O)COc2ccc(C)cc2)cc1 | 0 | 0 | 4 | -8 | 2
COc1cccc(C(=O)Oc2c(Br)cc(Br)cc2/C=N/NC(=O)c2cc(C)[nH]n2)c1 | -3 | 2 | 10 | -32* | -6
O=C(NNS(=O)(=O)c1ccccc1)c1ccc(F)cc1 | -9 | 0 | 2 | 2 | 5
CCN1CCOC(=O)C1CC(=O)Nc1cc(C)ccc1OC (centres undefined) | 4 | 3 | 0 | 20 | -5
Cc1ccc(CC(CC(=O)O)C(=O)Nc2ccc(Cl)cc2)cc1 (centres undefined) | -5 | 0 | 7 | -2 | -7
COc1ccc(CCNC(=O)CCS(=O)(=O)c2ccc3c(c2)NC(=O)CS3)cc1OC | 5 | 1 | 4 | 8 | 1
COc1ccc2[nH]cc(CCNC(=O)Nc3ccccc3)c2c1 | -7 | 4 | 4 | -34*! | -5
CN(C(=O)c1ccc(NC(=O)c2ccco2)cc1)c1ccccc1 | 7 | 0 | 7 | -14 | 2
COc1cc(C(=O)Nc2ccc(S(=O)(=O)Nc3cc(C)on3)cc2)cc(OC)c1OC | -2 | 0 | 0 | -79* | 9
